# Data published in PubChem BioAssay (EPA / NIEHS).
# Results filed as inconclusive are left out. Active and inactive are the calls of the source. The calls were made as follows, unless noted: active = hit-call score of the fitted dose curve at least 0.9, where 1 is the maximum; inactive = score below 0.9.
# Assay: CCTE_Shafer_MEA_acute_spike_number: CCTE's Neural Acute Assay for Total Number of Spikes, Shafer Lab (AID 2284008)
# Outline: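 Read-out is the total spike count over 40 min, expressed as percent change from each well's own pre-treatment baseline and fitted in the loss direction against DMSO. Rat cortical neurons were exposed at 0.03-40 uM on DIV 13 or 15.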
row,Structure (SMILES),outcome
1,c1ccc(NNc2ccccc2)cc1,inactive
2,O=C(Oc1ccc(Br)cc1)N1CCN2CCC1CC2,inactive
3,CCN(CC)N=O,inactive
4,ClC1=C(Cl)[C@]2(Cl)[C@H]3[C@H]([C@@H]4C=C[C@H]3C4)[C@@]1(Cl)C2(Cl)Cl,inactive
5,O=Cc1ccco1,inactive
6,N#CC(Br)Br,inactive
7,ClCCOCCCl,inactive
8,CCN(CC)CCO,inactive

# Assay: CCTE_Shafer_MEA_acute_firing_rate_mean: CCTE's Neural Acute Assay for Mean Firing Rate, Shafer Lab (AID 2284009);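 also: analyzed for loss of signal so actives lower firing rate relative to DMSO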
# Outline: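 Read-out: well-mean spike rate (spikes/recording length/electrodes), % change from 40 min pre-dose baseline to 40 min with compound. Rat cortical cultures, DIV 13 or 15, 37 C; 0.03-40 uM; DMSO as negative control.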
row,Structure (SMILES),outcome
1,c1ccc(NNc2ccccc2)cc1,inactive
2,O=C(Oc1ccc(Br)cc1)N1CCN2CCC1CC2,inactive
3,CCN(CC)N=O,inactive
4,ClC1=C(Cl)[C@]2(Cl)[C@H]3[C@H]([C@@H]4C=C[C@H]3C4)[C@@]1(Cl)C2(Cl)Cl,inactive
5,O=Cc1ccco1,inactive
6,N#CC(Br)Br,inactive
7,ClCCOCCCl,inactive
8,CCN(CC)CCO,inactive

# Assay: CCTE_Harrill_HTTr_Viability_MCF7: CCTE's 6-hour Cell Viability Assessment for the High-Throughput Transcriptomics (HTTr) Platform, in MCF-7 cells cultured in DMEM + 10% fetal bovine serum, Harrill Lab (AID 2284010)
# Outline: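 Cells were dosed with chemicals in an eight-point dilution series, imaged 6 hours later for propidium iodide uptake, and the endpoint was analyzed by bidirectional fitting against DMSO as negative control.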
row,Structure (SMILES),outcome
1,c1ccc(NNc2ccccc2)cc1,inactive
2,OCCCl,inactive
3,O=C(Oc1ccc(Br)cc1)N1CCN2CCC1CC2,inactive
4,CCOc1cccc(C2(N3CCN(c4ccccc4)CC3)CCC(C)CC2)c1 (stereo unspecified),inactive
5,N#CC(Br)(Br)C(N)=O,inactive
6,c1ccc(C2CO2)cc1 (stereo unspecified),inactive
7,Nc1ccc(Oc2ccc(N)cc2)cc1,inactive
8,CCN(CC)N=O,inactive
9,Clc1ccc(Cl)c(Cl)c1,inactive
10,Cc1ccc(N=C=O)cc1N=C=O,inactive
11,Clc1ccccc1Cl,inactive
12,ClC1=C(Cl)[C@]2(Cl)[C@H]3[C@H]([C@@H]4C=C[C@H]3C4)[C@@]1(Cl)C2(Cl)Cl,inactive
13,c1ccc2c(c1)oc1ccccc12,inactive
14,Cc1ccc([N+](=O)[O-])cc1,inactive
15,CCC12COCN1COC2,inactive
16,CC(O)CCO (stereo unspecified),inactive
17,CN(C)c1ccccc1,inactive
18,Cc1ccc(N)cc1,inactive
19,C1=Cc2cccc3cccc1c23,inactive

row,Structure (SMILES),outcome
1,N#CC(Br)Br,inactive
2,O=C(O)C1C2CCC(O2)C1C(=O)O (stereo unspecified),inactive
3,COC(=O)c1ccccc1N,inactive
4,CC(C)(C)OOC(C)(C)CCC(C)(C)OOC(C)(C)C,inactive
5,Cn1cc(-c2ccccc2)c(=O)c(-c2cccc(C(F)(F)F)c2)c1,inactive
6,[O-][Cl+]O,inactive
7,OCCOCCO,inactive
8,Brc1ccc(Oc2ccccc2)cc1,inactive
9,CCCCCCCCOC(=O)c1ccc(C(=O)OCCCCCCCC)c(C(=O)OCCCCCCCC)c1,inactive
10,CN(C)c1ccc(C(=O)c2ccc(N(C)C)cc2)cc1,inactive
11,Cc1cccc(N)c1N,inactive
12,Nc1cc(Cl)cc(C(=O)O)c1Cl,inactive
13,ClCCOCCCl,inactive
14,Nc1ccc(Cc2ccc(N)cc2)cc1,inactive
15,CN(C)C(=O)Nc1ccc(Cl)cc1,inactive
16,c1ccc2c(c1)-c1cccc3cccc-2c13,inactive
17,C=CCc1ccc2c(c1)OCO2,inactive
18,CCCCCCCCCCCCCN1CC(C)OC(C)C1 (stereo unspecified),inactive
19,CCN(CC)CCO,inactive

# Assay: CCTE_Harrill_HTTr_Apoptosis_MCF7: CCTE's 6-hour Apoptosis Assessment for the High-Throughput Transcriptomics (HTTr) Platform, in MCF-7 cells cultured in DMEM + 10% fetal bovine serum, Harrill Lab (AID 2284011)
# Outline: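 MCF-7 (DMEM + 10% FBS), 384-well; 8-pt dilution series, 6 h chemical exposure; caspase-3/7 activation via CellEvent Caspase 3/7 Green, HCI; bidirectional fit vs DMSO.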
row,Structure (SMILES),outcome
1,c1ccc(NNc2ccccc2)cc1,inactive
2,OCCCl,inactive
3,O=C(Oc1ccc(Br)cc1)N1CCN2CCC1CC2,inactive
4,CCOc1cccc(C2(N3CCN(c4ccccc4)CC3)CCC(C)CC2)c1 (stereo unspecified),inactive
5,N#CC(Br)(Br)C(N)=O,inactive
6,c1ccc(C2CO2)cc1 (stereo unspecified),inactive
7,Nc1ccc(Oc2ccc(N)cc2)cc1,inactive
8,CCN(CC)N=O,inactive
9,Clc1ccc(Cl)c(Cl)c1,inactive
10,Cc1ccc(N=C=O)cc1N=C=O,inactive
11,Clc1ccccc1Cl,inactive
12,ClC1=C(Cl)[C@]2(Cl)[C@H]3[C@H]([C@@H]4C=C[C@H]3C4)[C@@]1(Cl)C2(Cl)Cl,inactive
13,c1ccc2c(c1)oc1ccccc12,inactive
14,Cc1ccc([N+](=O)[O-])cc1,inactive
15,CCC12COCN1COC2,inactive
16,CC(O)CCO (stereo unspecified),inactive
17,CN(C)c1ccccc1,inactive
18,Cc1ccc(N)cc1,inactive
19,C1=Cc2cccc3cccc1c23,inactive

row,Structure (SMILES),outcome
1,N#CC(Br)Br,inactive
2,O=C(O)C1C2CCC(O2)C1C(=O)O (stereo unspecified),inactive
3,COC(=O)c1ccccc1N,inactive
4,CC(C)(C)OOC(C)(C)CCC(C)(C)OOC(C)(C)C,inactive
5,Cn1cc(-c2ccccc2)c(=O)c(-c2cccc(C(F)(F)F)c2)c1,inactive
6,[O-][Cl+]O,inactive
7,OCCOCCO,inactive
8,Brc1ccc(Oc2ccccc2)cc1,inactive
9,CCCCCCCCOC(=O)c1ccc(C(=O)OCCCCCCCC)c(C(=O)OCCCCCCCC)c1,inactive
10,CN(C)c1ccc(C(=O)c2ccc(N(C)C)cc2)cc1,inactive
11,Cc1cccc(N)c1N,inactive
12,Nc1cc(Cl)cc(C(=O)O)c1Cl,inactive
13,ClCCOCCCl,inactive
14,Nc1ccc(Cc2ccc(N)cc2)cc1,inactive
15,CN(C)C(=O)Nc1ccc(Cl)cc1,inactive
16,c1ccc2c(c1)-c1cccc3cccc-2c13,inactive
17,C=CCc1ccc2c(c1)OCO2,inactive
18,CCCCCCCCCCCCCN1CC(C)OC(C)C1 (stereo unspecified),inactive
19,CCN(CC)CCO,inactive

# Assay: CCTE_Harrill_HTTr_CellCount_MCF7: CCTE's Cell Proliferation Assessment for the High-Throughput Transcriptomics (HTTr) Platform, Harrill Lab (AID 2284012; active = hit-call score of the fitted dose curve at least 0.9, where 1 is the maximum;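 also: count of Hoechst-stained nuclei per well by high-content imaging in MCF-7 cells; cells exposed to compound for six hours; intended direction is loss of nuclei count meaning fewer cells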)
# Outline: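 Chemicals in eight-point dilution series are added to MCF-7 cells for six hours, nuclei are stained with Hoechst and imaged, and per-well nuclei counts are fitted in both directions relative to DMSO controls.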
row,Structure (SMILES),outcome
1,c1ccc(NNc2ccccc2)cc1,inactive
2,CCOc1cccc(C2(N3CCN(c4ccccc4)CC3)CCC(C)CC2)c1 (stereo unspecified),inactive
3,N#CC(Br)(Br)C(N)=O,inactive
4,c1ccc(C2CO2)cc1 (stereo unspecified),inactive
5,Nc1ccc(Oc2ccc(N)cc2)cc1,inactive
6,CCN(CC)N=O,inactive
7,ClC1=C(Cl)[C@]2(Cl)[C@H]3[C@H]([C@@H]4C=C[C@H]3C4)[C@@]1(Cl)C2(Cl)Cl,inactive
8,CCC12COCN1COC2,inactive
9,CC(O)CCO (stereo unspecified),inactive
10,CN(C)c1ccccc1,inactive
11,Cc1ccc(N)cc1,inactive
12,C1=Cc2cccc3cccc1c23,inactive
13,N#CC(Br)Br,inactive
14,O=C(O)C1C2CCC(O2)C1C(=O)O (stereo unspecified),inactive
15,COC(=O)c1ccccc1N,inactive
16,CC(C)(C)OOC(C)(C)CCC(C)(C)OOC(C)(C)C,inactive
17,OCCOCCO,inactive
18,Brc1ccc(Oc2ccccc2)cc1,inactive
19,CCCCCCCCOC(=O)c1ccc(C(=O)OCCCCCCCC)c(C(=O)OCCCCCCCC)c1,inactive
20,CN(C)c1ccc(C(=O)c2ccc(N(C)C)cc2)cc1,inactive
21,Nc1cc(Cl)cc(C(=O)O)c1Cl,inactive
22,CN(C)C(=O)Nc1ccc(Cl)cc1,inactive
23,CCCCCCCCCCCCCN1CC(C)OC(C)C1 (stereo unspecified),inactive
24,CCN(CC)CCO,inactive
